Reference: PubChem BioAssay (NCATS)
Results filed as inconclusive are left out. Calls of active or inactive are those of the source. Unless noted, calls follow the shape of the dose curve; as a rule, active = well fitted curve in the direction sought with a large enough effect; inconclusive = small, poorly fitted or top-dose-only effect, or another doubt; inactive = no such curve, though single readings can be large; an effect the other way counts as inactive or inconclusive.

Columns and labels:
[1] = biological target: phosphoglycerate mutase (Leishmania major) (UniProt Q4Q090); assay: qHTS Validation Assay to Find Inhibitors of Phosphoglycerate Mutase (AID 504548);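 also: end-point luminescence from Kinase-GloPlus after the PGAM reaction; series mostly up to about 58 µM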
Sequence of phosphoglycerate mutase (Leishmania major) (Q4Q090 1-553): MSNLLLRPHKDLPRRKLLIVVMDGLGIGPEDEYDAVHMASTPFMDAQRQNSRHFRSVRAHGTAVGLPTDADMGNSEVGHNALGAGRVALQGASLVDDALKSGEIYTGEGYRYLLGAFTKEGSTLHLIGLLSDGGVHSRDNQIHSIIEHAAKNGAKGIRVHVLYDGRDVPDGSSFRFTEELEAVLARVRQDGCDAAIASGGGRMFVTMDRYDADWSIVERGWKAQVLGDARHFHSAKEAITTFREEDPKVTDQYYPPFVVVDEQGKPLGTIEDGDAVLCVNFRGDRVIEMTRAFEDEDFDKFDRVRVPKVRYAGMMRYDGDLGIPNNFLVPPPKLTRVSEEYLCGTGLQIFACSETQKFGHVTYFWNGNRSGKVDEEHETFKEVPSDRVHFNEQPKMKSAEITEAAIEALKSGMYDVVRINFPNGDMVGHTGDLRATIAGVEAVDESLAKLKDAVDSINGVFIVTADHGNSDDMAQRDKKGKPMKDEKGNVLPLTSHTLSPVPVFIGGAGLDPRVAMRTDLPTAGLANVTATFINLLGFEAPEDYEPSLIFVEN
In short: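 L. major PGAM (1.25nM final) was added to substrate buffer and pinned compound, incubated 45 minutes at room temperature, then Kinase-GloPlus added; luminescence read after 10 minutes. Buffer: 100 mM TEA pH 7.6, 5 mM MgCl2, 0.01% Tween-20.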

[2] = qHTS for Inhibitors of ATXN expression: Validation of Cytotoxic Assay (AID 588349)
In short: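 Toxicity of test compounds toward HEK293 cells is scored from cellular ATP content measured by CellTiter Glo. Cells receive titrated doses and incubate 72 hr at 37 degrees C beforehand.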

[3] = qHTS for Inhibitors of ATXN expression: Validation (AID 588378); also: series mostly up to about 57 µM; nearly all actives have a fitted effect of over 75% in size
In short: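 Luminescence from an ATXN2-FFLuc reporter in HEK293 cells served as read-out after 24 h compound treatment at 37 degrees C; CellTiter-Fluor fluorescence was recorded first to assess viability.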

[4] = biological target: Glutaminase kidney isoform, mitochondrial (Homo sapiens) (UniProt O94925); assay: qHTS for Inhibitors of Glutaminase (GLS): LOPAC Validation (AID 624146);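 also: glutamate product detected by oxidase and peroxidase coupled Amplex red fluorescence gain; series mostly up to about 46 µM; nearly all actives have a fitted effect of over 60% in size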
In short: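 Glutamate formation by hKGA was monitored fluorometrically using coupled glutamate oxidase, HRP and Amplex Red. Substrate was added as 1 mM L-glutamine solution; incubation was 30 min at RT after an initial read.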

[5] = qHTS of Trypanosoma Brucei Inhibitors: LOPAC Validation (AID 624147)
In short: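 Luminescent Kinase-Glo Plus end-point after 45 min room-temperature reaction of T. brucei pyruvate kinase started with 130 uM ADP (final). Buffer TEA 50 mM pH 7.2 with KCl, MgCl2, BSA, Tween-20; titration-based qHTS with fitted concentration-effect curves.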

[6] = biological target: Glucagon-like peptide 1 receptor (Homo sapiens) (UniProt P43220); assay: qHTS of GLP-1 Receptor Agonists: LOPAC Validation (AID 624148);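 also: higher luminescence signal means agonism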
In short: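 HEK293 cells stably co-expressing a cAMP-responsive luciferase reporter and a hypersensitive GLP-1R were plated 12 h at 37 °C and exposed to compounds for 4-6 hr at 37 °C, 5% CO2. Luminescence was read 12 min after adding detection reagent.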

[7] = qHTS of Nrf2 Activators: LOPAC Validation (AID 624149)
In short: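 Following overnight seeding in 5% FBS OPTI-MEM, AREc32_Fluc cells receive compounds for a 24 hr incubation at 37 deg C with 5% CO2. Steady-Glo is added, and after 30 min at RT luminescence is recorded.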

[8] = HTS Assay for Allosteric Antagonists of the Human D2 Dopamine Receptor: Hit Validation in HTRF (AID 624455);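 also: stable D1 dopamine receptor cell line scored for blocking the D1 response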
In short: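 Validation of hits used D1 receptor stably expressed in cells with HTRF detection of response inhibition; origin screen measured calcium flux following EC80 dopamine in a force-coupled, inducible Hek293 Trex D2 cell line.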

[9] = biological target: Arylsulfatase A (Homo sapiens) (UniProt P15289); assay: qHTS screen for enhancers of Arylsulfatase A (ASA1): LOPAC Validation Assay (AID 720538)
In short: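 SV40-transformed skin fibroblasts from an MLD patient (ASA-I179S) were treated with compounds for 48h at 37 degree C, then lysed with 0.5mM pNCS final substrate for 14h at room temperature; NaOH stop, fluorescence read (Ex=525 nm; Em=598 nm).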

[10] = qHTS for compounds that reverse cellular toxicity of Amyloid beta (A-beta) peptide in yeast: LOPAC Validation Assay (AID 720559)
In short: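 Yeast cells expressing toxic A-beta were combined with pinned compounds in growth medium and incubated 48 hr at 30 C. Growth was read as absorbance at 600 nm and normalized to DMSO and to an equimolar FeCl3/clioquinol positive control.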

[11] = qHTS for Activators of Parkin Expression: LOPAC Validation Assay (NLuc Reporter) (AID 720572)
In short: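 Cells harboring the Parkin-promoter coincidence reporter were treated for 24 h at seven concentrations. NLuc output was measured sequentially after the FLuc channel and scaled between DMSO and positive control values.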

[12] = qHTS for Activators of Parkin Expression: LOPAC Validation Assay (FLuc Reporter) (AID 720573)
In short: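 Neuronal cell line stably carrying FLuc/NLuc coincidence reporter under Parkin promoter; cells plated 24 h, then compounds added in 7-point dose response for 24 h at 37 C. FLuc luminescence read; normalized to DMSO and positive control (100%).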

[13] = biological target: T1, Hexokinase-4 (Homo sapiens) + Glucokinase regulatory protein (Homo sapiens) (UniProt P35557+Q14397); assay: qHTS assay for inhibitors of recombinant human GCK-GKRP interaction: Diaphorase-coupled assay (AID 743205)
T1 sequence (P35557 whole entry, looked up): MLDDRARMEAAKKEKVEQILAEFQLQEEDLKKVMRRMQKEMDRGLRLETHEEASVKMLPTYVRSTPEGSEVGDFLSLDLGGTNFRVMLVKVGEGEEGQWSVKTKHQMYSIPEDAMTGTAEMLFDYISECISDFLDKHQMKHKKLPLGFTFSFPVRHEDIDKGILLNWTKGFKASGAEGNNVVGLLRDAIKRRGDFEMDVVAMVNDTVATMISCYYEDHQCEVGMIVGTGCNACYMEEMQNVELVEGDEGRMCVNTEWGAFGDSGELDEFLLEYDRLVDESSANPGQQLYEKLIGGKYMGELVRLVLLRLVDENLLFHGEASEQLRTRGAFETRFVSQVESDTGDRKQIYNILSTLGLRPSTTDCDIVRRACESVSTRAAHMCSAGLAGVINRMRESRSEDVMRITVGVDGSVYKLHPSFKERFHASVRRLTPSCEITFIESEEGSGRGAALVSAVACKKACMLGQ
T1 sequence (Q14397 whole entry, looked up): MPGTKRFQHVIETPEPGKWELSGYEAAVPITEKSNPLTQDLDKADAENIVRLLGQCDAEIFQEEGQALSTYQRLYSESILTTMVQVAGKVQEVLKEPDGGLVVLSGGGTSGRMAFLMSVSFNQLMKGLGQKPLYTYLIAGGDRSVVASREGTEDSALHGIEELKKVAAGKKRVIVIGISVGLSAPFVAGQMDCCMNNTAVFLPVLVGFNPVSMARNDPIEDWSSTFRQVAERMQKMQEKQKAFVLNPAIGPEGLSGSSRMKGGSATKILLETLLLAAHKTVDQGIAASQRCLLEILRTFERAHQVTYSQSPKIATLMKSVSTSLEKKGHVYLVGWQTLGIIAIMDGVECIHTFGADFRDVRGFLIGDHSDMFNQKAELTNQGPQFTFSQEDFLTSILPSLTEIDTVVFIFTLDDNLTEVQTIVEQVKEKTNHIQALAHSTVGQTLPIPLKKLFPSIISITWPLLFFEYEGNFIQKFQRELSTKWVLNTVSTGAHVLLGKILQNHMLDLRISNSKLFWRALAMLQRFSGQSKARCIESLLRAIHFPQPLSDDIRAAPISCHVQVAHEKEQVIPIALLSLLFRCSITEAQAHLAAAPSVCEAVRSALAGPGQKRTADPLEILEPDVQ
In short: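 GST-GCK (10 nM) with FLAG-GKRP (10 nM), 5 mM glucose and 0.4 mM ATP in pH 7.6 Hepes; compounds preincubated 20 min with substrate. G6PDH/diaphorase coupling converts resazurin to resorufin, read kinetically (ex 525/em 590 nm) for 30 min.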

[14] = biological target: T1, Hexokinase-4 (Homo sapiens) + Glucokinase regulatory protein (Homo sapiens); assay: qHTS assay for inhibitors of recombinant human GCK-GKRP interaction: ADP-Glo assay (AID 743206)
In short: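 Pin-transferred compounds meet a 15 nM GST-GCK/15 nM FLAG-GKRP/2 uM S6P mix (dispense concentrations). ATP is then added to 0.4 mM final with 5 mM glucose, and the reaction runs 60 min at room temperature. ADP is quantified luminescently.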

[15] = biological target: T1, Hexokinase-4 (Homo sapiens) + Glucokinase regulatory protein (Homo sapiens); assay: qHTS assay for inhibitors of recombinant human GCK-GKRP interaction: HTRF assay (AID 743207)
In short: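 GST-GCK and FLAG-GKRP (5 nM each) were combined with 2 uM S6P in pH 7.1 Hepes/MgCl2/KCl/DTT buffer, then compound and anti-FLAG XL665/anti-GST K antibodies were added. After 60 min at room temperature, HTRF 665/615 nm emission was read.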

[16] = Natriuretic polypeptide receptor (hNpr1) antagonism - Pilot counterscreen GloSensor control cell line (AID 1347045; calls by dose curve; also: series mostly up to about 38 µM)
In short: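 The SNP-driven cGMP luminescence signal (50 uM, 20 min, room temperature) was measured in GloSensor HEK293 control cells. Compounds were tested as a LOPAC titration series and preincubated for 30-50 min.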

[17] = biological target: Atrial natriuretic peptide receptor 1 (Homo sapiens) (UniProt P16066); assay: Natriuretic polypeptide receptor (hNpr1) antagonism - Pilot screen (AID 1347049; calls by dose curve;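 also: HEK293 cells with hNpr1 and GloSensor cGMP luciferase stimulated by 0.1 nM hNppA; agonist-evoked cGMP luminescence read 20 min after hNppA addition; series mostly up to about 58 µM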)
In short: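 Cells expressing receptor plus cGMP biosensor are seeded and incubated overnight at 37C, then loaded with GloSensor reagent (2% final) at room temperature for 2 h. Library compounds go on for 30 min. A pre-read precedes agonist (hNppA, 0.1 nM final) and a 20-min readout.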

[18] = biological target: Atrial natriuretic peptide receptor 2 (Homo sapiens) (UniProt P20594); assay: Natriuretic polypeptide receptor (hNpr2) antagonism - Pilot subtype selectivity assay (AID 1347050; calls by dose curve)
Sequence of Atrial natriuretic peptide receptor 2 (Homo sapiens) (P20594 whole entry, looked up): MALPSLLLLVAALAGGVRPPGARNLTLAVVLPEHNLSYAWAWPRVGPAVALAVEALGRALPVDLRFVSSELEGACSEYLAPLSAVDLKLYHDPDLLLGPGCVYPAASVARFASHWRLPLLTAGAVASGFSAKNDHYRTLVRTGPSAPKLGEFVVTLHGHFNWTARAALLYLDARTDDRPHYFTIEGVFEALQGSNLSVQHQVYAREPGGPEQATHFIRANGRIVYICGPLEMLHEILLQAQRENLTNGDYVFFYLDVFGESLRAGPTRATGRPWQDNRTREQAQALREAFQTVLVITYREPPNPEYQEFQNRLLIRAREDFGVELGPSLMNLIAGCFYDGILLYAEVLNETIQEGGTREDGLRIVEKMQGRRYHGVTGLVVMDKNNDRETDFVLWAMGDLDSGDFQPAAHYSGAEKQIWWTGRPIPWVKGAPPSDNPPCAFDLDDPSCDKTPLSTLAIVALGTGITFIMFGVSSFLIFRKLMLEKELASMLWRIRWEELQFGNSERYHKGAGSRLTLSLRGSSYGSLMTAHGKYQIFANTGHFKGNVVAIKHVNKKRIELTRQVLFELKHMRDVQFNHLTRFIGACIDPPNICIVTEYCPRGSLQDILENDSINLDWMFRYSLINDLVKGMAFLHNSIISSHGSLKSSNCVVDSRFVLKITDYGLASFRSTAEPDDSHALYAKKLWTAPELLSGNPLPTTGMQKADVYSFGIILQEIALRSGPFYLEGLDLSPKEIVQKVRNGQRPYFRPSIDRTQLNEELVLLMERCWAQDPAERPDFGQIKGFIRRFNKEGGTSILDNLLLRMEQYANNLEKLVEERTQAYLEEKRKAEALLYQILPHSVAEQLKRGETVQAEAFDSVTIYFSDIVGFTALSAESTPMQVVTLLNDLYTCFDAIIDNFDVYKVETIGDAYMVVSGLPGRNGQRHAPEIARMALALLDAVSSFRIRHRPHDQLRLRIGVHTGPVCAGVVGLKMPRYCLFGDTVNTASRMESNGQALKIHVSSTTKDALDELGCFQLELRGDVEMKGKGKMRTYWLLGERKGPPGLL
In short: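 Read-out: GloSensor luminescence (CCD imager), baseline vs post-stimulation. HEK293 cells expressing hNpr2; compounds pre-incubated 30-50 min at ambient temperature; hNppC 1 nM final, 20 min.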

[19] = biological target: T2, Tyrosine-protein phosphatase non-receptor type substrate 1 (Homo sapiens) + Leukocyte surface antigen CD47 (Homo sapiens) (UniProt P78324+Q08722); assay: CD47-SIRPalpha protein protein interaction - LANCE assay qHTS validation (AID 1347057; active = well fitted curve in the direction sought with a large enough effect in the signal ratio, with a control signal flat, not every such curve was filed as active; the % refers to the signal ratio; also: series mostly up to about 38 µM)
T2 sequence (P78324 whole entry, looked up, the tested form may be a part): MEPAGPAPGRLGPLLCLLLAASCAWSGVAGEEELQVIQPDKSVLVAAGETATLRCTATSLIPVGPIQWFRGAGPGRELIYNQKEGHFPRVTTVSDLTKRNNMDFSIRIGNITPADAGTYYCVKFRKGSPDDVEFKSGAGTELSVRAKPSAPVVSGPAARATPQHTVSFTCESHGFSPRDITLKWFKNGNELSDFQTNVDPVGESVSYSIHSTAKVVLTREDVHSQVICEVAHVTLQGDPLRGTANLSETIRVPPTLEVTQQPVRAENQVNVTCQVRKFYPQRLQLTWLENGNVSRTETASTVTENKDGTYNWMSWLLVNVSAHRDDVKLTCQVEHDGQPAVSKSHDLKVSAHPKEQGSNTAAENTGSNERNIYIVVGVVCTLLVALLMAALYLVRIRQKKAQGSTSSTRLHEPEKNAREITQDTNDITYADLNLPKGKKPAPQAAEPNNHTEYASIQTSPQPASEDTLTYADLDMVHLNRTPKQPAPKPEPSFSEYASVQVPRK
T2 sequence (Q08722 whole entry, looked up, the tested form may be a part): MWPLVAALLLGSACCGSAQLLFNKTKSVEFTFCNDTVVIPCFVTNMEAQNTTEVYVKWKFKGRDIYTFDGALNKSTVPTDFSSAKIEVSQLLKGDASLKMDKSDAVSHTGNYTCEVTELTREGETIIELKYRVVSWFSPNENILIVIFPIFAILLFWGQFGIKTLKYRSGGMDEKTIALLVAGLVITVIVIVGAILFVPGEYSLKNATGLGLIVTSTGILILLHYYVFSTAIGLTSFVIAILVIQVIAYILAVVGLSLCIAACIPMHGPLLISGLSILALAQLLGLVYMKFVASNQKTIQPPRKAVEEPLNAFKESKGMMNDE
In short: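 Inhibition of soluble CD47/SIRPalpha ectodomain association by titrated compounds, measured as 665/615 nm time-resolved FRET ratio after sequential 30 min room-temperature incubations.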

[20] = biological target: T2, Tyrosine-protein phosphatase non-receptor type substrate 1 (Homo sapiens) + Leukocyte surface antigen CD47 (Homo sapiens); assay: CD47-SIRPalpha protein protein interaction - HTRF assay qHTS validation (AID 1347058; active = well fitted curve in the direction sought with a large enough effect in the signal ratio, not every such curve was filed as active; the % refers to the signal ratio; also: series mostly up to about 38 µM)
In short: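 Soluble extracellular domains (6His-CD47, Avi-tag-biotinylated SIRPalpha) in PBS pH 7.4 with 0.05% IGEPAL CA-630. Compounds were preincubated 30 min at RT with CD47 and anti-His-Eu, then SIRPalpha and SAV-XL665 were added. TR-FRET 665/615 ratio.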

[21] = biological target: T2, Tyrosine-protein phosphatase non-receptor type substrate 1 (Homo sapiens) + Leukocyte surface antigen CD47 (Homo sapiens); assay: CD47-SIRPalpha protein protein interaction - Alpha assay qHTS validation (AID 1347059);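 also: bead proximity luminescence from CD47 binding SIRPalpha after compound preincubation with SIRPalpha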
In short: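 In PBS (pH 7.4) with 0.05% IGEPAL CA-630, compound is preincubated with biotin-Avi-SIRPalpha ectodomain before His-CD47 ectodomain and affinity beads are added. Light-protected room-temperature incubations; AlphaScreen readout.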

[22] = test system: Zika virus NS2B-NS3 protease (unlinked); assay: Optimization of GU AMC qHTS for Zika virus inhibitors: Unlinked NS2B-NS3 protease assay (AID 1347151); also: series mostly up to about 52 µM; nearly all actives have a fitted effect of over 80% in size
In short: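 Noncovalent complex of NS2B hydrophilic domain and NS3 protease domain, 25 nM final, in 10 mM Tris-HCl pH 8.0, 0.01% Tween 20. AMC fluorescence change over 15 min at room temperature was fitted to a 4-parameter Hill equation.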

[23] = biological target: Lysine-specific demethylase 5B (Homo sapiens) (UniProt Q9UGL1); assay: Optimization screen for KDM5B Histone Demethylases FDH coupled qHTS against the LOPAC library (AID 1347166)
In short: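 KDM5BDeltaAP (200nM final) in 50mM HEPES pH 7.5, 0.01% Tween-20 was preincubated with compound for 10 min at room temperature. A substrate mix of 12.5uM H3K4Me3, 25uM a-ketoglutarate, ascorbate, Fe2+, NAD+ and formaldehyde dehydrogenase was then added. NADH fluorescence (340/450 nm) was read initially and after 30 min.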

[24] = qHTS to identify inhibitors of the type 1 interferon - major histocompatibility complex class I in skeletal muscle: primary screen against the NCATS LOPAC collection (AID 1347405);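 also: human myoblasts with HiBiT tag on endogenous HLA-B stimulated by IFN-beta; lytic HiBiT luminescence reporting HLA-B protein level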
In short: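 IFN-beta-stimulated (4 ng/ml) HLA-B HiBiT knock-in myoblasts, compound-treated 24 hrs up to 46 uM final; signal via LgBiT complementation and furimazine luminescence.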

[25] = qHTS for inhibitors of adenylyl cyclases using a fission yeast platform: a pilot screen against the NCATS LOPAC library (AID 1347410)
In short: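 S. pombe CHP2027 (AC9-GNAS-PDE4D2) carrying a PKA-repressed fbp1-GFP reporter was exposed to LOPAC compounds (final up to 57 µM) for 18 h at 30C in the dark, in EMM with histidine, lysine and uracil; GFP gain-of-signal read by laser scanning cytometry.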

[26] = Validation qHTS assay for inhibitors of Activation Induced Cytidine Deaminase (AID): UDG Counterscreen signal (AID 1347427)
In short: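 Fluorescence at 560 nm excitation, 665 nm emission reports UDG signal after 250 mM NaOH (2x) addition and 30 min. Enzymes (AID 1 uM, UDG 2 U/mL, at 4/3x) preincubated 10 min with compound, then 4 h with 4x 250 nM DJC20/DJC23 substrate at room temperature.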

[27] = biological target: Single-stranded DNA cytosine deaminase (Homo sapiens) (UniProt Q9GZX7); assay: Validation qHTS assay for inhibitors of Activation Induced Cytidine Deaminase (AID): AID signal (AID 1347429)
Sequence of Single-stranded DNA cytosine deaminase (Homo sapiens) (Q9GZX7 whole entry, looked up): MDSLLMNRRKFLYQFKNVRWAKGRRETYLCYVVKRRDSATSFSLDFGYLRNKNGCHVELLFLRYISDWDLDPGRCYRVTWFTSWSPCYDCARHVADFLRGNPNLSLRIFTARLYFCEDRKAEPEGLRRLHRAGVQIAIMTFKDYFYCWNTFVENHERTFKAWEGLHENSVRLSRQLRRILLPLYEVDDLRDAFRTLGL
In short: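 Compounds (up to 114 uM final) are tested against AID plus UDG using DJC20/DJC23 FRET substrate. Reactions incubate 4 hr at room temperature, receive NaOH for 30 min, and are read at Ex 540/Em 590 nm.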

[28] = biological target: Calcium and integrin-binding protein 1 (Homo sapiens) (UniProt Q99828); assay: Validation qHTS for Identification of Calcium Integrin Binding protein 1 (CIB1) Competitor (AID 1508618)
Sequence of Calcium and integrin-binding protein 1 (Homo sapiens) (Q99828 whole entry, looked up): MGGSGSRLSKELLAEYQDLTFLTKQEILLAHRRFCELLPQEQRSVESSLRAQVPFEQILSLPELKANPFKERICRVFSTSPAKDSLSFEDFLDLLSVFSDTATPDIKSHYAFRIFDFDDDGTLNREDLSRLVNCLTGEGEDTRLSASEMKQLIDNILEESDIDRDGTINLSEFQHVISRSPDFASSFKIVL
In short: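 CIB1-GST (1 uM final) incubated 15 min at room temperature with compounds (up to 114 uM), then FITC-labelled alphaIIb peptide (100 nM) added. FP read (Ex 480/Em 540) after 15 min, pH 7.4 buffer containing 5 mM CaCl2.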

Papain (Carica papaya) = Papain (Carica papaya) (UniProt P00784); assay: Primary qHTS assay for inhibitors of the protease papain (AID 1645873);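 also: papain turnover of Z-FR-AMC read as the AMC fluorescence gain over 10 min; series mostly up to about 50 µM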
Sequence of Papain (Carica papaya) (P00784 whole entry, looked up): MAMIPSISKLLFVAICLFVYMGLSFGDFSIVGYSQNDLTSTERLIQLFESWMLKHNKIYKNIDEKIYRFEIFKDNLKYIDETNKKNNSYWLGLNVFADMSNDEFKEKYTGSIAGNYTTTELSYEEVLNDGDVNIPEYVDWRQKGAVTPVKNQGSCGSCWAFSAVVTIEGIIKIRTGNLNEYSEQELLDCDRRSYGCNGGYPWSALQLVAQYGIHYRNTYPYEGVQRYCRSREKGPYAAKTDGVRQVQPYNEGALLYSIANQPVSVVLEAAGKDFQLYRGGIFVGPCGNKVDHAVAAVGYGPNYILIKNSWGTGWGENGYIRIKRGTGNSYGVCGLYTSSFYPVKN

[29] = biological target: Metallo-beta-lactamase type 2 (Klebsiella pneumoniae) (UniProt C7C422); assay: qHTS to identify inhibitors of the New Delhi Metallo-beta-lactamase (NDM): assay validation screen against the NCATS LOPAC Collection (AID 1794843); also: series mostly up to about 38 µM
Sequence of Metallo-beta-lactamase type 2 (Klebsiella pneumoniae) (C7C422 whole entry, looked up): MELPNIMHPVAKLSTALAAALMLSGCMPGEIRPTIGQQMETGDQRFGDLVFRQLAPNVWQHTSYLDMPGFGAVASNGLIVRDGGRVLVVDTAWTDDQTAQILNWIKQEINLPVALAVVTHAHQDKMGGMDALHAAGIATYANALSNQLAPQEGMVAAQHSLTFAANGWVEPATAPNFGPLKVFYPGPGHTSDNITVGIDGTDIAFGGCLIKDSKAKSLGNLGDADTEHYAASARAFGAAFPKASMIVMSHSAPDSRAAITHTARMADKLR
In short: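 Absorbance at 485 nm from nitrocefin turnover (50 uM solution added), read at plateau, gives the read-out. Compounds in DMSO were incubated first with 2 nM final NDM-1 in pH 7.0 HEPES buffer containing 1 uM ZnSO4 and 0.01% Tween20.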

[30] = biological target: Glutathione peroxidase 1 (Homo sapiens) (UniProt P07203); assay: Primary qHTS Assay for Inhibitors of Recombinant Selenoprotein Glutathione Peroxidase 1 (GPX1) (AID 1845191); also: nearly all actives have a fitted effect of over 65% in size
Sequence of Glutathione peroxidase 1 (Homo sapiens) (P07203 whole entry, looked up): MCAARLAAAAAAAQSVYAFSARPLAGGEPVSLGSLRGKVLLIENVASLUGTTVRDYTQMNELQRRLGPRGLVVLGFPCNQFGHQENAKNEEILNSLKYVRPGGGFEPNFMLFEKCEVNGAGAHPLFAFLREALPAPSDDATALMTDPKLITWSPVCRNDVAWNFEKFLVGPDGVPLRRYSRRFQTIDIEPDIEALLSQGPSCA
In short: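 GPX1 10 nM, GR 100 nM, GSH 1 mM, NADPH 0.5 mM, CHP 0.5 mM (final). 30-min cpd preincubation, RT. Ex340/Em450 read t=0, t=15 min.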

[31] = biological target: Phospholipid hydroperoxide glutathione peroxidase GPX4 (Homo sapiens) (UniProt P36969); assay: Primary qHTS Assay for Inhibitors of Recombinant Selenoprotein Glutathione Peroxidase 4 (GPX4) (AID 1845192); settings: outcome: dose series up to 50 µM unless noted; also: nearly all actives have a fitted effect of over 65% in size
Sequence of Phospholipid hydroperoxide glutathione peroxidase GPX4 (Homo sapiens) (P36969 whole entry, looked up): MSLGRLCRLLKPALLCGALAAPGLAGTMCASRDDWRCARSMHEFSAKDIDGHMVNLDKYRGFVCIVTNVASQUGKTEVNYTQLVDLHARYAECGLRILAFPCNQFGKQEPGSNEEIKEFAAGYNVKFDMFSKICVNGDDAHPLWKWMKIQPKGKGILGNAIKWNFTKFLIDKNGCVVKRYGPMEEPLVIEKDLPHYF
In short: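 qHTS, GR-coupled: GPX4 200 nM + cpd 30 min RT → GSH 1 mM, NADPH 0.5 mM, GR 100 nM → CHP 0.5 mM start; fluor 340/450 at t0 and t15 min; no-enzyme wells as control.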

Measured: Potency

CC[N+](CC)(CC)CC
inactive: all assays above
